Assay results as given in the supplement of paper PMC11732987, “Enantioselective OTUD7B fragment discovery through chemoproteomics screening and high-throughput optimisation” (Communications Chemistry, 2025).

Experiments:
Assay in all cases: log2 ratio of Biotin-Ahx-Ub-VS probe labelling (fragment/DMSO); higher = less target engagement (more negative = stronger competition), active = hit call of the paper (q ≤ 0.05, log2 ratio ≤ -1)
Details in all cases: compound concentration: 200 uM; treatment time: 3 h
USP42 = target: T1, USP42 (UniProt Q9H9J4)
T1 sequence (whole entry): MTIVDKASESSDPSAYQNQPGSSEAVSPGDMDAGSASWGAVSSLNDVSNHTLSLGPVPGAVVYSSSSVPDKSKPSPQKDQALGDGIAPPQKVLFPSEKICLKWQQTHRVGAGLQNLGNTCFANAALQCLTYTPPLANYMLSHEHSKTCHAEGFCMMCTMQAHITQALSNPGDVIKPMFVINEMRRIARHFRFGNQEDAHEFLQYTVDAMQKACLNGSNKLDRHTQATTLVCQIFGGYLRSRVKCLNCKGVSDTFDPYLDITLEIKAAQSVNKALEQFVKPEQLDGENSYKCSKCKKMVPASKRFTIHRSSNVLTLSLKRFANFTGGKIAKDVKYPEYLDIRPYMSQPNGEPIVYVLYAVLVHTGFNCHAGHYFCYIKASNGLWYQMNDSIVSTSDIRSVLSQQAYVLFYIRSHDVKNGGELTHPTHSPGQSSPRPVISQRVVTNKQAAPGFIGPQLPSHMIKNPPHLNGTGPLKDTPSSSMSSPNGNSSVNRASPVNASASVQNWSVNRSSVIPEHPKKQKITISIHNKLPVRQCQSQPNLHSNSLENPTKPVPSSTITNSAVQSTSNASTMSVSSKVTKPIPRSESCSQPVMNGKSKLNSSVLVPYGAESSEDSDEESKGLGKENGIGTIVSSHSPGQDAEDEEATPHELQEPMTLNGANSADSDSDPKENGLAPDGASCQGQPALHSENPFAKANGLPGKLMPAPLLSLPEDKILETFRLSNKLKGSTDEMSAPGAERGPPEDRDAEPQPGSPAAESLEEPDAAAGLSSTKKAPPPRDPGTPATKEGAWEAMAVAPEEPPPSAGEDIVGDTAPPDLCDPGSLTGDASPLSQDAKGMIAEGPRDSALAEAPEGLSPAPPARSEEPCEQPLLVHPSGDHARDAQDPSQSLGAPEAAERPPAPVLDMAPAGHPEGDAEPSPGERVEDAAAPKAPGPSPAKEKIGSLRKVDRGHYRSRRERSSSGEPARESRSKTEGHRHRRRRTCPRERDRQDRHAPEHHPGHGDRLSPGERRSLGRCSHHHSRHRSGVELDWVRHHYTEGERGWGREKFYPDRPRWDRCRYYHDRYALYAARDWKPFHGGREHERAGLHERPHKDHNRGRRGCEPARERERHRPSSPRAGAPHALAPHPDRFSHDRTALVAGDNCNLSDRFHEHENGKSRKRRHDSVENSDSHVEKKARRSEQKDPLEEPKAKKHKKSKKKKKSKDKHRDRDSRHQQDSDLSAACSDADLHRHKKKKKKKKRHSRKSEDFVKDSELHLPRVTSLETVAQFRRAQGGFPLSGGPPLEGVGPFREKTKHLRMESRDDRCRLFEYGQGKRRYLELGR
Outline: (§1)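 HEK293T lysate (495 µg per sample, in Tris/CHAPS/IGEPAL buffer with protease inhibitors) was treated in triplicate with fragment at 200 µM or with DMSO for 3 h. It was then treated with Biotin-Ahx-Ub-VS (0.5 µM final) for 1 h. Labelled DUBs were NeutrAvidin-enriched, digested with LysC and trypsin, and run by diaPASEF LC-MS/MS. Spectronaut label-free quantities were global-median-normalised. Values are average log2 ratios fragment/DMSO by unpaired t-test, using proteins with ≥2 unique peptides.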

USP46 = USP46 (UniProt P62068)
Chain of USP46 (P62068 whole entry): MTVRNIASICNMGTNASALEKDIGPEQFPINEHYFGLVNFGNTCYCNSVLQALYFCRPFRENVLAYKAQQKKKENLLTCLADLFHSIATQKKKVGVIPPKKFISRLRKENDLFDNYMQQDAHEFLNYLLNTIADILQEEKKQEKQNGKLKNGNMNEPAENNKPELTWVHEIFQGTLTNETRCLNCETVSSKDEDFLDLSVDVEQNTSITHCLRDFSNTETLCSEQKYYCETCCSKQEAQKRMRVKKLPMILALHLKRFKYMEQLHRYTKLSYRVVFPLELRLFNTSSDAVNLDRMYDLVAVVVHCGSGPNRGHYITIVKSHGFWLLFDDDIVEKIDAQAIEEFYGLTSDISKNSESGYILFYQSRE
Outline: as §1

USP47 = target: T2, USP47 (UniProt Q96K76)
T2 sequence (whole entry): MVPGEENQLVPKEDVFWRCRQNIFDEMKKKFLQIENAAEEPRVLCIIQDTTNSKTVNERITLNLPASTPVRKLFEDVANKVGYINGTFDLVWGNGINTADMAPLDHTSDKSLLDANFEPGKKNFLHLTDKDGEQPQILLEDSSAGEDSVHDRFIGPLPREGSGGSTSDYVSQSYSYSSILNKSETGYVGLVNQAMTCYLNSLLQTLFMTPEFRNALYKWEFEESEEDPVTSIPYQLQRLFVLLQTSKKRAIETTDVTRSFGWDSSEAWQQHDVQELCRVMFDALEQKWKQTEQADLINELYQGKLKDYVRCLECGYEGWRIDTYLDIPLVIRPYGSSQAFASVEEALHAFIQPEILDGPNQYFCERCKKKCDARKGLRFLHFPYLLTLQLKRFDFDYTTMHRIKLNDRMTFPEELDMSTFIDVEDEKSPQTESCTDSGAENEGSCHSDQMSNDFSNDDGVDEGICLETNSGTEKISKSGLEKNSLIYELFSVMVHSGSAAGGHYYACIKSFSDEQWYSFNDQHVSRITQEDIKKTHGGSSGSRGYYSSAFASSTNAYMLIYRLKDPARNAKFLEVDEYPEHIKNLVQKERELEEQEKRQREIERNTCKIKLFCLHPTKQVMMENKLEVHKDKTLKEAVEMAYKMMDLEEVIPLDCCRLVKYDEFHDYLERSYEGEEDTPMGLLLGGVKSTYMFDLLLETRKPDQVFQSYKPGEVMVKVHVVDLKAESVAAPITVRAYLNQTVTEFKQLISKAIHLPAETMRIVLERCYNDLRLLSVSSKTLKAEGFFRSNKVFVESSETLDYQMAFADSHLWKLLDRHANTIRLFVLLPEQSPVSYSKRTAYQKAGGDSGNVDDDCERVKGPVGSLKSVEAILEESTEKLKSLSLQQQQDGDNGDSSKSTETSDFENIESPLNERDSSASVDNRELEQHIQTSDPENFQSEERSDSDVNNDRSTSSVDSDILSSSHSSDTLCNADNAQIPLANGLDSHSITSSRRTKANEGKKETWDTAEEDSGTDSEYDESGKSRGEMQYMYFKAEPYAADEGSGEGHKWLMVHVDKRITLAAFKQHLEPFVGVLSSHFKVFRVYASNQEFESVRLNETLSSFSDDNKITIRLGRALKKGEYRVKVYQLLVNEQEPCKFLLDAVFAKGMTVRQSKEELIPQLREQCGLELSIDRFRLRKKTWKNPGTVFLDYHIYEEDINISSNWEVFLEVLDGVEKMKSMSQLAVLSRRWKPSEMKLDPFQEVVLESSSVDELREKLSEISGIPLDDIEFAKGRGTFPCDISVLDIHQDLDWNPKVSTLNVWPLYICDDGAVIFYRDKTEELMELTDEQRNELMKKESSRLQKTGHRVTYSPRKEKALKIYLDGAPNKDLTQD
Outline: as §1

USP48 = target: T3, USP48 (UniProt Q86UV5)
T3 sequence (whole entry): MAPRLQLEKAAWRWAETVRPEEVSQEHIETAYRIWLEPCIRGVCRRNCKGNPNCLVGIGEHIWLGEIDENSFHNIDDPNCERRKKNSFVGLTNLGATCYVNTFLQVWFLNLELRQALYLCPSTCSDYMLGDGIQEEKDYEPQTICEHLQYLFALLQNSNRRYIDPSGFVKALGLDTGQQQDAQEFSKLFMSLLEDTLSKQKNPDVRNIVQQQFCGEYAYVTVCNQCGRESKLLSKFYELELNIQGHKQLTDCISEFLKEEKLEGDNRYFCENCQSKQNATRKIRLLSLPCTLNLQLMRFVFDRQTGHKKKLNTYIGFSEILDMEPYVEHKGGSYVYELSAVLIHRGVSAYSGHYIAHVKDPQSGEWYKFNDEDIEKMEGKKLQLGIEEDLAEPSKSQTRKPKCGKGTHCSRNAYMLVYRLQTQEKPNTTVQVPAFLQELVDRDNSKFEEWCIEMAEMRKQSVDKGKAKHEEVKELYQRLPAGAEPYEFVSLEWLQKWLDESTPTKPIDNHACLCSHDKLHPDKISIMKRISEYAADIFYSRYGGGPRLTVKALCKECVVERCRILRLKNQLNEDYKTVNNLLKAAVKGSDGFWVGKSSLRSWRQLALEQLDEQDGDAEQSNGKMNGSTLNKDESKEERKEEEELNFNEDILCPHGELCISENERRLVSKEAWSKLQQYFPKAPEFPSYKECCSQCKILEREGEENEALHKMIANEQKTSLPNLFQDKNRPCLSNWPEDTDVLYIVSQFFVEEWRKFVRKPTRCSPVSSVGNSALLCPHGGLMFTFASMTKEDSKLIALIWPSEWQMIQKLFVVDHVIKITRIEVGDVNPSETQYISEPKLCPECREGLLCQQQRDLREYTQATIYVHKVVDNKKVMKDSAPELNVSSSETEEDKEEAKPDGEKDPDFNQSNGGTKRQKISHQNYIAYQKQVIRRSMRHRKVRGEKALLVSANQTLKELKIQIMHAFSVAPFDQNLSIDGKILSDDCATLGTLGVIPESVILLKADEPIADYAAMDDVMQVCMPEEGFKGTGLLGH
Outline: as §1

USP5 = target: T4, USP5 (UniProt P45974)
T4 sequence (whole entry): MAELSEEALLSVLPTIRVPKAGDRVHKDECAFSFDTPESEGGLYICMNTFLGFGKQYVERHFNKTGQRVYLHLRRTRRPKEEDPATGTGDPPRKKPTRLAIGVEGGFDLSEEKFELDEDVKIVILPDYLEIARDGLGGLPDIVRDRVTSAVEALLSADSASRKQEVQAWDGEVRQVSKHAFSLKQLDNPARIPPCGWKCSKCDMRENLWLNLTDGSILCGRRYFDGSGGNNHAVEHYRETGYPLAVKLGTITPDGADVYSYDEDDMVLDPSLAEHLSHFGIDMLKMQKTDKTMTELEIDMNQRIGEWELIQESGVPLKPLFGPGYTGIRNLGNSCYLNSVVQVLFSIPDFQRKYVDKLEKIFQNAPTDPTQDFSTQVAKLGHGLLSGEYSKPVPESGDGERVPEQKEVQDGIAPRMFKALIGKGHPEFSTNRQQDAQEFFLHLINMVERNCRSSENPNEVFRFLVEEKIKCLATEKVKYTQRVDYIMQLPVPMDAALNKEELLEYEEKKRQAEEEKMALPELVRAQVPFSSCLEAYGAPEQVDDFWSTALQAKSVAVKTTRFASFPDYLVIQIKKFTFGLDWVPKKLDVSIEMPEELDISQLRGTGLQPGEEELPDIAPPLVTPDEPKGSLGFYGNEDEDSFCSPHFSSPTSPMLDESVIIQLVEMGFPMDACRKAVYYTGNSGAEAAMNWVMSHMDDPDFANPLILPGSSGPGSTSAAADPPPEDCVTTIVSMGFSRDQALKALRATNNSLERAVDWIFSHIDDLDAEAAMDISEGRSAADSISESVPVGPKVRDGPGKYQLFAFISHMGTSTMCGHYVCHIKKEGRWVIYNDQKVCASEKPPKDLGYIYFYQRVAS
Outline: as §1

USP54 = USP54 (UniProt Q70EL1)
Chain of USP54 (Q70EL1 whole entry): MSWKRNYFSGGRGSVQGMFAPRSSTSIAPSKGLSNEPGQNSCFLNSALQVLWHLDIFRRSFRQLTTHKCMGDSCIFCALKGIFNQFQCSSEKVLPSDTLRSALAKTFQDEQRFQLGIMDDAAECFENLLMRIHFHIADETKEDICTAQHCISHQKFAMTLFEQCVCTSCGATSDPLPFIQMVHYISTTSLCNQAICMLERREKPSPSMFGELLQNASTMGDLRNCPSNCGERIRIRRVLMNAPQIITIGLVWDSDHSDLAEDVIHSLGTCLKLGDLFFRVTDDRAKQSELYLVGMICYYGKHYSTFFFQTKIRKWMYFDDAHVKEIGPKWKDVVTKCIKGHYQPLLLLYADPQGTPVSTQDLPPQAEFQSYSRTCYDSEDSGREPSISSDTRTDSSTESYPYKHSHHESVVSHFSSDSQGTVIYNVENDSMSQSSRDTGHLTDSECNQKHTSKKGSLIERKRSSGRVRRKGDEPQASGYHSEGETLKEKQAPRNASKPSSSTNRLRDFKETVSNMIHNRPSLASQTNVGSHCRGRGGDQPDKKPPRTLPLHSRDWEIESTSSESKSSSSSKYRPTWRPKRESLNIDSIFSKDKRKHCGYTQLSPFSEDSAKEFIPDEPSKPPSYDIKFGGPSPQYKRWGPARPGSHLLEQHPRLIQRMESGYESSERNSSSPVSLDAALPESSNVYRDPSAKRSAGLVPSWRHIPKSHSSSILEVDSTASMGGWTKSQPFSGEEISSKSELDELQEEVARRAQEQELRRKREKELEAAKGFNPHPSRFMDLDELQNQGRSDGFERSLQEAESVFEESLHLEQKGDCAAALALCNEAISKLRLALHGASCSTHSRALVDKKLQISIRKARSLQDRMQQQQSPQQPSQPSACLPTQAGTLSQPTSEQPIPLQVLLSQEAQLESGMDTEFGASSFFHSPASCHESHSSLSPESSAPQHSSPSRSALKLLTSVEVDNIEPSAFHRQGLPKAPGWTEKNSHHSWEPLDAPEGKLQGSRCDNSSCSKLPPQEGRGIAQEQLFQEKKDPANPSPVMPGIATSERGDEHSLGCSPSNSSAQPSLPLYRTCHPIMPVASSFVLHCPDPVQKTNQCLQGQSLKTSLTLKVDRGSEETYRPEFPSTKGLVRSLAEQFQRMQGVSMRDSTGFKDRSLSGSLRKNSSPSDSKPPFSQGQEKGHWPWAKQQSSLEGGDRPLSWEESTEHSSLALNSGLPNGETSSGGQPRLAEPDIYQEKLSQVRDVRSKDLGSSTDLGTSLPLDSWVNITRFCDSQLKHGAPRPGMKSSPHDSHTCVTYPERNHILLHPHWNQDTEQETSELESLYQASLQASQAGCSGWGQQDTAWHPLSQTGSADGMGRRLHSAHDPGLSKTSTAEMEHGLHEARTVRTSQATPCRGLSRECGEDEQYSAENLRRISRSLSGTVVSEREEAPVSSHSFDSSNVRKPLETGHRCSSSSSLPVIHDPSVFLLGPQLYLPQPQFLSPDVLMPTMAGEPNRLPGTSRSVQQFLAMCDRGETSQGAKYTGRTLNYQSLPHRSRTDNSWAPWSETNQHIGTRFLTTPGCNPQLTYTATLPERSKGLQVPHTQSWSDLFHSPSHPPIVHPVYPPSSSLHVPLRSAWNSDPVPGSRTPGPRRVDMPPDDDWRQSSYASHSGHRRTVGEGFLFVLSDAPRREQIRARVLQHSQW
Outline: as §1

USP7 = USP7 (UniProt Q93009)
Chain of USP7 (Q93009 whole entry, looked up): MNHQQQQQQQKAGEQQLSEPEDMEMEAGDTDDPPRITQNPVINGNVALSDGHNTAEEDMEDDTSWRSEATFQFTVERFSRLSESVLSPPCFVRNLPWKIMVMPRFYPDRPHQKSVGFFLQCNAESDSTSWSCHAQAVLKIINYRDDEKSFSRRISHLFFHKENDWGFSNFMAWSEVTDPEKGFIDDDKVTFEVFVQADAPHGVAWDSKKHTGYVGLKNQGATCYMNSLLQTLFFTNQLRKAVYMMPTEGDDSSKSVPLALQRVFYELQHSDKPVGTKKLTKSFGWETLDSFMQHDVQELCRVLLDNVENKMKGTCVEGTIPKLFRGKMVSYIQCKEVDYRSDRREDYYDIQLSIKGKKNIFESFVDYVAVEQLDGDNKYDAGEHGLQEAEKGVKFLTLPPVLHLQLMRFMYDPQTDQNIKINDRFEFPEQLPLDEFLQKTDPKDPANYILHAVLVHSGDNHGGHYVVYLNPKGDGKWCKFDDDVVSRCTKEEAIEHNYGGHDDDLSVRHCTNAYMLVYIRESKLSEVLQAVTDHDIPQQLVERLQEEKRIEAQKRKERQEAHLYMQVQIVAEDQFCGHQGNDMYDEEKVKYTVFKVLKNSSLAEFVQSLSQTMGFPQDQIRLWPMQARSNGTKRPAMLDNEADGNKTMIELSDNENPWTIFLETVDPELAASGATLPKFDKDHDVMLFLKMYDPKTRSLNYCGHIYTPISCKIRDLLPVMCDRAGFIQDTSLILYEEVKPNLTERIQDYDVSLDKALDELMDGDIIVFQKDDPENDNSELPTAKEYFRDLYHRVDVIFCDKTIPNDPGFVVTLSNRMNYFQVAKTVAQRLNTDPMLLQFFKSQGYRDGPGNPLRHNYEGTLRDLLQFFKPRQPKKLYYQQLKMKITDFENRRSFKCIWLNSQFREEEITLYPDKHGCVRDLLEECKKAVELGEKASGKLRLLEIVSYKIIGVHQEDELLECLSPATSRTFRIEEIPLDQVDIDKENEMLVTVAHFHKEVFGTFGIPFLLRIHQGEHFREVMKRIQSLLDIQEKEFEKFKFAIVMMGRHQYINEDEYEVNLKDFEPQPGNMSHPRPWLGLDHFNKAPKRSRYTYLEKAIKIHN
Outline: as §1

USP8 = target: T5, USP8 (UniProt P40818)
T5 sequence (whole entry): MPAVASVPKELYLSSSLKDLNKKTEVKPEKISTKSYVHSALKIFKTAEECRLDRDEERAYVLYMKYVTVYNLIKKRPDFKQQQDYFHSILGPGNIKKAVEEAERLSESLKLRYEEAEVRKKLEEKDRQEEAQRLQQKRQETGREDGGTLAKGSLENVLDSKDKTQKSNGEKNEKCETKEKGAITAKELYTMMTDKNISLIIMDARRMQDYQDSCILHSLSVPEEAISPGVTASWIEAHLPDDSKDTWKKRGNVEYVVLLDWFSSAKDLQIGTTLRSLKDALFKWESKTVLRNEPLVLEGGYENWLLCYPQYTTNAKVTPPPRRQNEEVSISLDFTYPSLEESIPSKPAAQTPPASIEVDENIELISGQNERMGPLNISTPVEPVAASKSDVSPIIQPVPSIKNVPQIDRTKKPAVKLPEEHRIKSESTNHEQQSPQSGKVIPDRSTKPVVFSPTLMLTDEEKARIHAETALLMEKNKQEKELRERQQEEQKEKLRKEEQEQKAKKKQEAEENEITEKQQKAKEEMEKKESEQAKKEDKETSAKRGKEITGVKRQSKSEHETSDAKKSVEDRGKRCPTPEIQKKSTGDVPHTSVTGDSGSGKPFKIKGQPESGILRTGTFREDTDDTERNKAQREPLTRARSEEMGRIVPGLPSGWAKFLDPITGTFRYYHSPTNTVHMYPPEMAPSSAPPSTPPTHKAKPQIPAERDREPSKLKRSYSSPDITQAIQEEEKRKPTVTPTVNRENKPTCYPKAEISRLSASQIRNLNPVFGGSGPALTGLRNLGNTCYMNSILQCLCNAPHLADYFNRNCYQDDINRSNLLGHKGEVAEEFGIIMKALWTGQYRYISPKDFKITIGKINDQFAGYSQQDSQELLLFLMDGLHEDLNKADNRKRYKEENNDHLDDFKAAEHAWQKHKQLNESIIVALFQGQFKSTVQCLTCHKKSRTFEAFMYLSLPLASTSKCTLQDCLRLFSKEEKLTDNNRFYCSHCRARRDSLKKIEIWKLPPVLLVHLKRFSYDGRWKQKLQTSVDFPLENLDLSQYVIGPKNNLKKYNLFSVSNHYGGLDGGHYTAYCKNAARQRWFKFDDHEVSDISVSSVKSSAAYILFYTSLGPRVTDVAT
Outline: as §1

Measured: log2 ratio of Biotin-Ahx-Ub-VS probe labelling

O=C(CCl)N1CCc2[nH]c3ccccc3c2C1
inactive: USP42 0.132 | USP46 -0.655 | USP47 -0.863 | USP48 -0.532 | USP5 -0.461 | USP54 -0.00488 | USP7 -0.511 | USP8 -0.774
